# According to PubChem BioAssay (NCATS):
# Inconclusive results are not listed. Unmarked numbers belong to inactive results. The source made the active and inactive calls. Calls come from the whole dose curve; as a rule, active = well fitted cell-killing curve with a large enough effect; inconclusive = small, poorly fitted or top-dose-only effect, or effect the other way; inactive = no such curve, though single readings can be large or run the other way.
# Assay: Quantitative highthroughput screen to assess conditional lethalithy of SEM cells grown in RPMI1640 with unreated serum (RPMI+s) (AID 1963883); note: nearly all actives have a fitted effect of over 35% in size
# Conditions: SEM B-ALL cells, CellTiter-Glo viability, 48 h; series mostly up to 45.8 µM; viability: at the top concentration
# Excerpt: Assay Provider: Jason Cantor Ph.D.
# Department of Biochemistry
# University of Wisconsin-Madison, Madison, WI, USA
# Chemical screening studies have identified drug sensitivities across hundreds of cancer cell lines but most putative therapeutics fail to translate. Discovery and development of drug candidates in models that more accurately reflect nutrient levels in human blood is a major challenge. Here we performed high-throughput screens in conventional versus Human Plasma-Like Medium (HPLM) to identify compounds that were "missed" when screening using the artificial culture condition. Sets of conditional anticancer compounds spanned phases of clinical development and included non-oncology drugs were assessed. […] We also traced conditional phenotypes for several chemotherapeutics to availability of HPLM-specific metabolites and confirmed others for compounds whose reported targets are encoded by nonessential genes. Our findings establish generalizable strategies for exploiting conditional lethality in HPLM to reveal therapeutic candidates and mechanisms of action in cancer cells.
# Described herein are the results of each viability screens against three cell lines: NOMO1 (an acute myeloid leukemia cell line); P12-Ichikawa (a T-cell acute lymphoblastic leukemia); and SEM (a B-cell ALL). Each assay was screened using 3 different cell culture media: homemade human plasma-Like medium with 10% dialyzed fetal bovine serum (HPLM+ds); RPMI1640 with 10% untreated FBS and 5mM glucose (RPMI+s); and RPMI1640 with 10% dialyzed fetal bovine serum and 5 mM glucose (RPMI+ds).
# PROTOCOL TABLE (as described by Inglese J, Shamu CE and Guy RK. 2007)
# SEQUENCE No. (e.g., 1, 2, 3, etc.); […] (e.g., Cells, Incubation, Reagent, etc.); VALUE and DESCRIPTION.
# 1; Cells; 5 uL; white, solid bottom 1536-well Greiner assay plate.
# 2; Compounds; 23 nL; Kalypsis pin tool (Wako USA) equipped with a 1536-well pin head to transfer to the assay plates.
# 3; Incubation; 48 hours; 37C incubation.
# 4; Reagent; 3 uL; CellTiter Glo (Promega).
# 5; Incubation; 5 min, room temperature
# 6; Detection; Luminescence, Viewlux PerkinElmer.
# NOTES (numbers refer to Sequence numbers above)
# 1. Briefly, 5 ul of cell reagent was dispensed using a Multidrop Combi Dispenser. The NOMO1 and SEM cells were plated at 500 cells/well and the P12-Ichikawa line at 1000 cells/well.
# 2. After seeding the cells, 23 nL of MIPE 4.1 library compounds (in DMSO) were added to each plate using a Kalypsys 1536 Pintool dispenser. Bortezomib at final concentration of […] and DMSO were added to each plate as positive and negative controls respectively. For each screen, MIPE 4.1 compounds were added over an eleven-point concentration range […] in 3-fold dilutions.
# 3. Each plate was covered with a stainless steel gasketed lid to prevent evaporation and incubated for 48 hour at 37C, 95% relative humidity, and 5% CO2.
# 4-5. Three microliter CellTilter-GloTM luminescent substrate mix (Promega) reagent was added to the assay plate and incubated at room temperature for 5 min.
# 6. The luminescence signal was measured using a ViewLux (PerkinElmer) multiplate reader with a 2 second exposure time per plate. Data for each compound were normalized as percent viability such that measurements for DMSO and the empty well controls in each plate were defined as 100% and 0%, respectively.
# Potency is the fitted concentration of half-maximal effect.
SMILES,viability [%],Potency
CS(=O)(=O)Oc1ccc2c(NC(N)=O)c(C(=O)c3ccc(Cl)cc3Cl)oc2c1,98.4,
Nc1nc(F)nc2c1ncn2[C@@H]1O[C@H](COP(=O)(O)O)[C@@H](O)[C@H]1O,,8.33 µM (active)
O=C(Nc1cccc(Cl)c1)Nc1ncc(CCNc2ncnc3ccsc23)s1,,0.209 µM (active)
O=C1CCCC(=O)C1C(=O)c1ccc(C(F)(F)F)cc1[N+](=O)[O-],92.5,
CCCCCCOC(=O)N=C(N)c1ccc(NCc2nc3cc(C(=O)N(CCC(=O)OCC)c4ccccn4)ccc3n2C)cc1,67.5,
CC(C=CC=C(C)C=CC1=C(C)CCCC1(C)C)=CC=CC=C(C)C=CC=C(C)C=CC1=C(C)CCCC1(C)C,97.2,
Cc1noc(NS(=O)(=O)c2ccc(N)cc2)c1C,95.2,
COc1ccc(CCC(=O)Nc2nc3ccc(Cl)cc3s2)cc1OC,93.1,
CC[C@H]1OC(=O)[C@H](C)[C@@H](O[C@H]2C[C@@](C)(OC)[C@@H](O)[C@H](C)O2)[C@H](C)[C@@H](O[C@@H]2O[C@H](C)C[C@H](N(C)C)[C@@H]2O)[C@](C)(OC)C[C@@H](C)C(=O)[C@H](C)[C@@H](O)[C@]1(C)O,95.4,
CCc1ccc(OCc2ccccc2C(=O)Nc2ccc3nc(C)cc(N)c3c2)cc1,,10.5 µM (active)
CO[C@@H]1[C@H](N(C)C(=O)c2ccccc2)C[C@H]2O[C@]1(C)n1c3ccccc3c3c4c(c5c6ccccc6n2c5c31)C(=O)NC4,,0.743 µM (active)
CC(C)C[C@H](NC(=O)[C@@H](NC(=O)c1cccc(-c2ccccc2)n1)[C@@H](C)O)B(O)O,,0.0132 µM (active)
Cc1ccc(/C=N/NC(=O)c2ccccc2Oc2ccccc2)o1,104,
CCOC(=O)[C@@]1(CCCCCCOc2ccc(Cl)cc2)CO1,,11.7 µM (active)
CN(C)C(=O)c1ccc(S(=O)(=O)c2ccc(NC(=O)[C@@](C)(O)C(F)(F)F)c(Cl)c2)cc1,,11.8 µM (active)
COc1cc(NS(=O)(=O)c2ccc(N)cc2)nc(OC)n1,109,
CCNC(=O)c1noc(-c2cc(C(C)C)c(O)cc2O)c1-c1ccc(CN2CCOCC2)cc1,,0.0418 µM (active)
OC[C@H]1O[C@@H](Oc2ccc(O)cc2)[C@H](O)[C@@H](O)[C@H]1O,85.9,
C=CCn1c(=O)c2cnc(Nc3ccc(N4CCN(C)CC4)cc3)nc2n1-c1cccc(C(C)(C)O)n1,,0.418 µM (active)
CC1=C(C(=O)Nc2cc3cn[nH]c3cc2F)C(c2ccc(Cl)cc2F)N=C(c2ccnc(Cl)c2)N1 (stereo not given),,18.7 µM (active)

SMILES,viability [%],Potency
C=C1C(=O)[C@@]23C(CC[C@@H]1[C@H]2O)[C@@]12CO[C@]3(O)[C@@H](O)[C@@H]1C(C)(C)CC[C@@H]2O (stereo not given in full),,3.72 µM (active)
Cc1cnc(NC(=O)C2=C(O)c3ccccc3S(=O)(=O)N2C)s1,105,
COc1ccc2c(c1)CC[C@@H](CN(C)CC(=O)O)[C@H]2c1ccccc1,,2.64 µM (active)
Cn1cc(CNCC2CCN(c3ncc(C(=O)NO)cn3)CC2)c2ccccc21,,0.148 µM (active)
Cc1cccc(Nc2nc(N[C@@H]3CCCC[C@H]3N)ncc2C(N)=O)c1,,4.18 µM (active)
Cc1ccc(C(=O)Nc2ccc(S(=O)(=O)O)c3cc(S(=O)(=O)O)cc(S(=O)(=O)O)c23)cc1NC(=O)c1cccc(NC(=O)Nc2cccc(C(=O)Nc3cc(C(=O)Nc4ccc(S(=O)(=O)O)c5cc(S(=O)(=O)O)cc(S(=O)(=O)O)c45)ccc3C)c2)c1,,4.69 µM (active)
COc1cc2c(cc1OC)CC(=O)N(CCCN(C)C[C@H]1Cc3cc(OC)c(OC)cc31)CC2,95.3,
CCN1C[C@H](C)n2c(c(O)c3c(=O)n(Cc4ccc(F)c(Cl)c4)nc(C(=O)NC)c32)C1=O,102,
N#Cc1cc(NC(=O)Nc2nnc(-c3ccncc3)s2)ccc1-c1cn[nH]c1,98.4,
Nc1cccc(S(=O)(=O)N2CCCN(S(=O)(=O)c3ccc4c(c3)OCCO4)CC2)c1,93.1,
COC(=O)C1=C(C)NC(C)=C(C(=O)OCCCN2CCC(c3ccccc3)(c3ccccc3)CC2)C1c1cccc([N+](=O)[O-])c1 (stereo not given),101,
O=C(Nc1ccccc1-c1cn2c(CN3CCNCC3)csc2n1)c1cnc2ccccc2n1,,18.7 µM (active)
CC1(C)C(=O)N(CCN2CCC(C(=O)c3ccc(F)cc3)CC2)c2ccccc21,82.7,
NC1(C(=O)N[C@@H](CCO)c2ccc(Cl)cc2)CCN(c2ncnc3[nH]ccc23)CC1,,3.32 µM (active)
COc1cc2ncnc(-n3nc(-c4ccccn4)nc3N)c2cc1OC,,1.32 µM (active)
CC(=Cc1ccccc1)C=C1SC(=S)N(CC(=O)O)C1=O,,5.9 µM (active)
NC1CCC(N[C@@H]2C[C@H]2c2ccccc2)CC1 (stereo not given in full),80.9,
Cc1cc(Nc2nc(N[C@@H](C)c3ccc(F)cc3)c(C#N)cc2F)n[nH]1,,2.96 µM (active)
CCOC(=O)N1CCC(=C2c3ccc(Cl)cc3CCc3cccnc32)CC1,86.6,
Cc1ccc(CN2CCNCC2)cc1NC(=O)CNc1ccc(F)c(F)c1,101,
